Bioassay records as filed in PubChem.
TDP1 block: qHTS Assay for Inhibitors of Tyrosyl-DNA Phosphodiesterase (TDP1). Tyrosyl-DNA phosphodiesterase 1 (Homo sapiens), Q9NUW8. recombinant TDP1, AlphaScreen DNA substrate cleavage. Potency, µM (top dose mostly 130 µM), actives largely listed as inhibitors. 350,000 tested, 0.28% active; also: nearly all actives have a fitted effect of over 40% in size
Target sequence (Q9NUW8 whole entry, looked up): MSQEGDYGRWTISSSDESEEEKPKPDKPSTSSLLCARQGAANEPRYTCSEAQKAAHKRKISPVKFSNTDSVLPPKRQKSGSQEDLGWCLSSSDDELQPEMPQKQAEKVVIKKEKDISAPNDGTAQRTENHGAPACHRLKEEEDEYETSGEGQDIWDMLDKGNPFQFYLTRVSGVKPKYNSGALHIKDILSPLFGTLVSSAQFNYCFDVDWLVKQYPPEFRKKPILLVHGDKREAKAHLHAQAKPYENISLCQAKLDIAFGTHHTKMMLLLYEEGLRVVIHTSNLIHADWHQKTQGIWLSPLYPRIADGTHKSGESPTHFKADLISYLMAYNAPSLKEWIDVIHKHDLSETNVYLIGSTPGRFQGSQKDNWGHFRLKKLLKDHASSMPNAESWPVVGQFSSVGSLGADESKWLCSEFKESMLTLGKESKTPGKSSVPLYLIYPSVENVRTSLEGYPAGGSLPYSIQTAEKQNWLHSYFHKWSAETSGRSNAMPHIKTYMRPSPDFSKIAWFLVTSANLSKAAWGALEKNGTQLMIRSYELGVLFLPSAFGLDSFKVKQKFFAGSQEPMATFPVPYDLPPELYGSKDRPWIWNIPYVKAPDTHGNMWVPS
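Recombinant E. coli-expressed Tdp1 (1 nM) preincubated with compound 15 min at RT, then 5'-biotin/3'-phosphotyrosine-FITC DNA substrate (15 nM) added for 5 min. AlphaScreen beads (10 ug/ml) added, 10 min RT; tyrosine-FITC cleavage read as signal loss.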
IL-1B inflam inh: qHTS for Inhibitors of Inflammasome Signaling: IL-1-beta AlphaLISA Primary Screen. THP-1 LPS/ATP IL-1B secretion, AlphaLISA, 16 h; active compounds read low. 360,000 tested, 4.7% active. AID 743279, 2014. activity change, % at 57.5 µM; in the data active = activity change below about -50%; inconclusive = mostly about -30% to -49%
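Secreted IL-1B measured by AlphaLISA bead assay after 16 h compound exposure of THP-1 cells; compounds (final up to 57.5 uM) added 1 h before LPS (250 ng/mL) and ATP (1.25 mM) stimulation; lower signal means less secretion.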
DT40 TDP1 CPT: qHTS for Inhibitors of human tyrosyl-DNA phosphodiesterase 1 (TDP1): qHTS in cells in presence of CPT | Potency, µM (highest dose often 46.2 µM), actives largely listed as inhibitors | chicken DT40 Tdp1-/-;hTDP1 cells + 20 nM CPT, ATP luminescence, 48 h | 420,000 tested, 12% active; also: nearly all actives have a fitted effect of over 55% in size
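Chicken DT40 Tdp1-/- cells stably complemented with human TDP1 were seeded at 400 cells/well in medium containing 20 nM camptothecin, exposed to pin-transferred compounds, and grown at 37 °C for at least 48 hr. Viability was read as ATP luminescence.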
Giardia killer: Small Molecules that selectively kill Giardia lamblia: qHTS; Giardia lamblia trophozoite viability; activity change, % at 7.66 µM, hits read low; 340,000 tested, 0.15% active; AID 540267, 2011; in the data active = activity change below about -80%; inconclusive = between about -30% and that limit;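 also: parasites exposed to compound for two days anaerobically before the ATP read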
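Viability, read as ATP luminescence: trophozoites at 100 cells/well, compound added, 48 hrs anaerobic at 37 deg C, then 15-30 min room-temperature development before reading.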
TDP1 cell noCPT: qHTS for Inhibitors of human tyrosyl-DNA phosphodiesterase 1 (TDP1): qHTS in cells in absence of CPT; Potency, µM (doses to about 46.2 µM), usual class: inhibitors; 420,000 tested, 15% active; DT40 Tdp1-/- hTDP1 cells, no CPT, ATP luminescence, 48 h; also: nearly all actives have a fitted effect of over 55% in size
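A cellular qHTS used chicken DT40 cells lacking endogenous Tdp1 but carrying stably transfected human TDP1. Compounds were applied without camptothecin, and cell growth kinetics were judged by ATP-dependent luminescence after ≥48 hr.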
ELG1 DNA repair: qHTS screen for small molecules that inhibit ELG1-dependent DNA repair in human embryonic kidney (HEK293T) cells expressing luciferase-tagged ELG1. 330,000 tested, 2.3% active. Potency, µM (series often up to 46.1 µM), usual class: inhibitors. HEK293T ELG1-luciferase reporter, luminescence, 16 h; DNA damage induced by 5-fluorouridine. AID 504467, 2011; also: nearly all actives have a fitted effect of over 55% in size
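Reporter activity after DNA damage by 5-fluorouridine is monitored. Compound-treated cells incubate 16 hr at 37 °C, then ONE-Glo is added for 30 min before luminescence reading.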
A number is an active result; i = inactive; ? = inconclusive; nt = not tested or not shown; ! = a repeat was not active; [ ] = remark or other dose. Only some compounds are listed: those with a hit (about 19% of all), similar ones and a draw of the others. Unless noted, calls follow the shape of the dose curve; as a rule, active = well fitted curve in the direction sought with a large enough effect; inconclusive = small, poorly fitted or top-dose-only effect, or another doubt; inactive = no such curve, though single readings can be large; an effect the other way counts as inactive or inconclusive.

SMILES	TDP1 block	IL-1B inflam inh	DT40 TDP1 CPT	Giardia killer	TDP1 cell noCPT	ELG1 DNA repair
CCOC(=O)N1CCN(C(=O)CCc2c(C)nc3c(c(C)nn3-c3ccc(C)c(C)c3)c2C)CC1	i	i	?	i	16.4µM	i
CCCCn1c(=O)[nH]c(=O)c2c1nc(-c1ccccn1)n2CC	i	i	i	i	i	i
c1ccc(Oc2ccccc2-c2cc(NCCc3cccnc3)n3nccc3n2)cc1	nt	i	18µM	nt	?	nt
COc1ccc(N(Cc2cccs2)C(=O)COc2ccc(C(C)C)cc2)cc1	i	nt	23µM	nt	21µM	nt
COc1ccc(C2CCCN2C(=S)Nc2c(C)cccc2C)cc1OC (centres undefined)	i	i	i	i	?	i
O=C(C1CCCCC1)N1C[C@H](n2cc(-c3ccc(F)cc3)nn2)[C@@H](O)C[C@@H]1c1ccc(Cl)cc1	nt	-56	?	nt	16µM	nt
C=C1C=C(C(F)F)n2ncc(C(=O)NCc3ccccc3OC)c2N1	nt	nt	10µM	nt	?	nt
CCc1ccc(-c2cc(C)no2)cc1S(=O)(=O)NCCCN1CCN(c2ccccc2)CC1	i	i	?	i	?	i
O=C(CN1C(=O)NC2(CCCCCC2)C1=O)c1ccc(Cl)cc1	i	i	i	i	i	?
Cc1cc(=O)oc2cc(OCC3CC(c4ccc(N(C)C)cc4)=NO3)ccc12 (centres undefined)	i	i	i	i	i	i
CCC(C)Sc1ccc(-c2nc3cnccn3c2NC2CCCCC2)cc1 (centres undefined)	i	-52!	?	i	16µM	?
O=C(NNC(=O)c1cccc(O)c1)Nc1ccc([N+](=O)[O-])cc1	i	i	i	i	i	i
COc1ccc(Br)cc1CN(C)C(=O)c1ccccc1SCC(=O)N1CCCC1	nt	-53	?	i	?	nt
CC(=O)Nc1cccc(C(=O)Nc2ccccc2N2CCOCC2)c1	i	i	?	i	26µM	?
COc1ccc(NC(=O)c2cc(-c3ccccc3)nc3c2cnn3C(C)C)c(OC)c1	i	i	?	i	?	?
CCC(C)NC(=O)c1ccc(COc2ccccc2Cl)cc1 (centres undefined)	i	?	?	i	?	i
C[C@@H](CN1C2=NC[C@H](C)N2C[C@H]1Cc1ccc(O)cc1)NC(=O)CCC1CCCCC1	i	i	12µM	i	13µM	i
CCN(CC)CCNC(C(=O)OCCC(C)C)c1ccccc1 (centres undefined)	i	nt	9.4µM	nt	5.3µM	nt
O=[N+]([O-])c1ccc(CN2CCN(c3ccc(Cl)cc3)CC2)o1	nt	i	i	-93.7	i	i
COc1ccc(N2C(=O)[C@@H]3C[C@H]2CN3Cc2cccn2-c2ccccn2)cc1Cl	nt	nt	i[9.04 µM]	nt	i	nt
Cc1ccc(-c2noc(CN(C(=O)c3cccs3)C(C)C)n2)cc1	i	-78	?	i	?	i
C[C@H]1CCC2[C@](C)(CO)[C@@H](O)CC[C@]2(C)[C@@]12CCC(CO)(CCO)O2 (some centres undefined)	nt	i	i	i	i	i
O=C(C=Cc1ccccc1)c1c[nH]c2ccccc2c1=O	nt	-98	6.5µM	i	6.5µM	nt
COc1ccccc1-c1cc(NC(C)=O)c2ncc(-c3cccc(C(C)=O)c3)n2c1	nt	i	23.1µM	nt	14.6µM	nt
Cc1cccc(N2CCN(C(=O)CCCSc3nc4ccccc4[nH]3)CC2)c1C	i	?	16µM	i	?	?
SMILES	TDP1 block	IL-1B inflam inh	DT40 TDP1 CPT	Giardia killer	TDP1 cell noCPT	ELG1 DNA repair
CCC(=O)Nc1ccc(S(=O)(=O)NCc2cccn2Cc2cccc(C)c2)cc1	i	nt	20.6µM	nt	23.1µM	nt
CCOC(=O)Cc1csc(NC(=O)c2ccc(Cl)s2)n1	nt	i	?	i	?	i
Nc1ccccc1SCc1ccccc1Cl	i	i	i	i	i	i
O=C(O)CC(NC(=O)Cc1ccc([N+](=O)[O-])cc1)c1ccc2c(c1)OCO2 (centres undefined)	i	i	i	i	i	i
CC1CCCN(c2nc(N(C)c3ccccc3)nc(N)c2[N+](=O)[O-])C1 (centres undefined)	i	?	?	i	?	i
Brc1cnc2nc(SCc3nc4ccccc4[nH]3)[nH]c2c1	i	i	i	i	i	i
Cc1ccc(C2=NNC(c3ccc(Cl)cc3)=Nc3ccccc32)o1	i	i	13µM	i	12µM	i
CCOC(=O)N1CCN(Cc2ccccc2Cl)CC1	i	i	i	i	i	nt
Cc1ccc(NS(=O)(=O)c2ccc(OCC(=O)NCc3ccco3)cc2)cc1	i	i	18µM	?	?	i
CC1CCN(S(=O)(=O)c2ccc3c(c2)N(CC(=O)NCCCN2CCCCC2)C(=O)CS3)CC1	i	?	i	i	i	i
N#C/C(=N\Nc1ccccc1[N+](=O)[O-])C(=N)N1CCCCC1	i	i	5.8µM	i	5.8µM	?
COc1ccc(NC(=O)C2CCCN2S(=O)(=O)c2cccs2)c([N+](=O)[O-])c1 (centres undefined)	i	i	20.6µM	i	10.3µM	i
CCCCN(C(=O)CCC(=O)Nc1cc(C)on1)C(C(=O)NC1CCCC1)c1ccc(OC)cc1 (centres undefined)	i	i	?	i	i	i
CC1CN(C(=O)Nc2ccc(C(=O)NCc3ccccc3F)cc2)c2ccccc2S1 (centres undefined)	i	nt	23µM	nt	15µM	nt
COc1cccc(CCc2nnc(CCC(=O)N3CCN(Cc4ccccn4)CC3)o2)c1	nt	i	i	i	i	i
O=C(C[C@H]1C/C=C\CC[C@H](Cc2ccc(F)cc2)C(=O)OC[C@H]2CCCN2C1=O)N[C@@H](CO)Cc1ccccc1	i	i	?	i	15µM	i
Cc1ccc2cccnc2c1N	i	i	i	i	i	i
Cc1ccc([C@H]2C[C@@H](O)[C@H](n3cc(-c4ccc(F)cc4)nn3)CN2C(=O)C2CCCCC2)cc1	nt	i	?	nt	23µM	nt
Cc1ccc(-c2nc(C3CCCN(S(=O)(=O)c4ccc(C)cc4)C3)no2)cc1 (centres undefined)	i	i	16µM	i	?	?
C=C1CCN([C@@H](CC(C)C)C(=O)NCc2ccc(OC)cc2)S(=O)(=O)c2ccccc21	nt	i	?	i	23µM	nt
S=C(NCCCc1cnc[nH]1)NCCCN(Cc1ccc(Cl)cc1)c1ccc(Br)cc1	nt	nt	13µM	i	i	nt
